Experimental findings from PubChem BioAssay (NCI) are described below.

Structures are written as SMILES. This is part of a sample that, as a whole, favours compounds with a hit. Of some 83,000 tested, about 20% had one in any assay.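 How to read the values: 0–100, growth inhibition (40 = 60% inhibited); 0, no net growth; -100 to 0, cell death (-40 = 40% of starting cells died; -100 = all dead).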 Unmarked numbers belong to inactive results. Activity calls are given as the source filed them. Rule for the calls: active = growth percent below 10; inactive = the rest.

The first test concerns NCI-H322M lung. Description: NCI-60 one-dose screen, 48 h (100 = growth as untreated, 0 = no growth, -100 = all killed). The note with it: 10 µM unless noted.
For the molecule `CCCCC[C@H]1C/C=C2/C(=O)C(Cl)=C[C@@H]2C/C=C\CCCC(=O)O[C@@H](CCCCC)C/C=C2/C(=O)C(Cl)=C[C@@H]2C/C=C\CCCC(=O)O1`, the growth is -31.2% (active).

Turning to `O=C1CNCCN1`, the growth is 106%.

`COc1ccc2c3c(c4ccccc4cc13)C(=O)N(CCN(C)CCN)C2=O`: the growth was -44.4% (active).

In the case of `CCN(CC)CCCCCNc1cc(OC(=O)c2ccccc2)cc2cccnc12`, the growth was 102%.

`CC(=O)OC(C)COc1ccc(-c2ccccc2)cc1` (configuration not stated): the growth was 121%.

In the case of `COc1ccc(CCN2C(=O)C(C)(C)SC2=S)cc1OC`, the growth is 103%.

With `c1ccc2[nH]c(-c3cc(-c4ccc5c(c4)OCO5)n[nH]3)nc2c1`, the growth is 67.1%.

With `Cn1cc(-c2csc(-c3cn(CCCN4CCCCC4)c4ccccc34)n2)c2cccnc21`, the growth was 82.7%.

As to `COC(=O)[C@]12CC[C@@H](C)[C@H](C)[C@@H]1C1=CC[C@@H]3[C@@]4(C)C[C@@H](O)[C@H](O)[C@@](C)(CO)C4=CC[C@@]3(C)[C@]1(C)CC2`, the growth was -84.7% (active).

`CC1(n2nnnc2N2CCCN(c3ncccc3N)CC2)CCC1`: the growth is 94.2%.

With `C=C1CC[C@@H](C(=O)OC)Cc2nc(C)ccc21`, the growth is 109%.

Regarding `Clc1cc(Cl)cc(Nc2ccc3c(OCCCN4CCOCC4)cccc3n2)c1`, the growth was 45.1%.

Regarding `Cc1ccc(-c2ccc(/C=C(\C#N)c3nc(-c4ccco4)cs3)o2)cc1`, the growth was 90.2%.

With `CCSc1ncnc2c1ncn2C1OC(CO)C(O)C1O` (configuration not stated), the growth is 42.6%.

On to `CCN(CC)C(=O)CCCCCn1c2ccccc2c2c3c(c4c5ccccc5[nH]c4c21)C(=O)N(O)C3=O`, for which the growth was 81.8%.

For `N#C/C(=C\c1ccc(-c2ccccc2)o1)c1nc(-c2ccco2)cs1`, the growth was 84.6%.

In the case of `C/C(=N\Nc1cc(C)c2cc(C)ccc2n1)c1ccccn1`, the growth was -9.38% (active).

In the case of `O=C1c2ccccc2NC(c2cn(-c3ccccc3)nc2-c2cccs2)N1Cc1ccccc1` (configuration not stated), the growth was 85.3%.

Consider `C[C@]12CC[C@@H]3c4ccc(O)cc4CC[C@H]3[C@@H]1C[C@H](O)[C@@H]2O`, for which the growth is 88.7%.

For `CC(=O)n1c(/C(C#N)=C/c2ccc(N(C)C)cc2)cc2ccccc21`, the growth is 53.3%.

On to `Fc1ccc2[nH]cc(-c3nc(-c4c[nH]c5ncccc45)cs3)c2c1`, for which the growth is 74.6%.

Turning to `S=c1[nH]nc2ccccn12`, the growth was 105%.

`N#Cc1c(-c2ccc(O)cc2)c2c(N)nn(-c3ccccc3)c2[nH]c1=O`: the growth is 103%.

As for `COc1ccc(OC)c(-c2c(C#N)c(-c3ccco3)nc3c2c(-c2ccccc2)nn3-c2ccccc2)c1`, the growth was 103%.

A further test deals with HOP-62 NSCLC. Described as above. The conditions noted are these: 10 µM unless noted.
With `Nc1nc2c3ccncc3cc(-c3cccc(Cl)c3)c2c2cnccc12`, the growth was 44.1%.

Regarding `O=C1c2cc3c(cc2-c2c1c1ccc(F)cc1c(=O)n2CCCN1CCOCC1)OCO3`, the growth was 18.9%.

`c1ccc(CN2C(c3ccccc3)=Nc3ccccc3C2c2c[nH]c3ccccc23)cc1` (configuration not stated): the growth is 47.1%.

Consider `O=C1C(Cl)=C(Nc2ccc(S(=O)(=O)c3ccc(NC4=C(Cl)C(=O)c5ccccc5C4=O)cc3)cc2)C(=O)c2ccccc21`, for which the growth was 36.1%.

Regarding `CCc1cccc(CC)c1NC(=O)c1sc2nc3c(cc2c1N)CCCC3`, the growth was 50.5%.

With `COc1cc2[nH]c(C(=O)c3cc(OC)c(OC)c(OC)c3)c(N)c2cc1C#CCO`, the growth was 28.3%.

In the case of `Cn1cc(-c2csc(-c3cn(C(=O)OC(C)(C)C)c4ccc(Br)cc34)n2)c2cccnc21`, the growth is 99.2%.

`Fc1cccc(-c2[nH]nc3nc(Nc4cccnc4)sc23)c1`: the growth was 55.4%.

For the molecule `O=Cc1nc2ccccc2[nH]1`, the growth is 90.1%.

In the case of `N#C/C(=C\c1ccc(-c2ccc(Br)cc2)o1)c1nc(-c2ccco2)cs1`, the growth was 95.7%.

As to `C[C@H]1OC(=O)/C=C/[C@@H](O)[C@@H](O)CCCCCCCC[C@@H]1O`, the growth is 82.9%.

Turning to `C=C1C(=O)O[C@H]2[C@H]1CC/C(COC(=O)NCc1cc3ccccc3[nH]1)=C\CC[C@@]1(C)O[C@@H]21`, the growth was 58.3%.

`Cc1ccc(-c2nn(Cc3cn(-c4cc(C)nc5ccccc45)nn3)c3ncnc(N)c23)cc1`: the growth was 60.4%.

In the case of `COc1ccc(-c2nc3ncccn3c2-c2nc3ccc(Br)cc3[nH]2)cc1`, the growth was 99.3%.

`CCCCC[C@H]1C/C=C2/C(=O)C(Cl)=C[C@@H]2C/C=C\CCCC(=O)O[C@@H](CCCCC)C/C=C2/C(=O)C(Cl)=C[C@@H]2C/C=C\CCCC(=O)O1`: the growth was -52.8% (active).

Turning to `O=C1CNCCN1`, the growth was 114%.

For the molecule `COc1ccc2c3c(c4ccccc4cc13)C(=O)N(CCN(C)CCN)C2=O`, the growth is -77.4% (active).

As for `CCN(CC)CCCCCNc1cc(OC(=O)c2ccccc2)cc2cccnc12`, the growth was 98.7%.

For the molecule `CC(=O)OC(C)COc1ccc(-c2ccccc2)cc1` (configuration not stated), the growth was 102%.

For the molecule `COc1ccc(CCN2C(=O)C(C)(C)SC2=S)cc1OC`, the growth is 103%.

Consider `c1ccc2[nH]c(-c3cc(-c4ccc5c(c4)OCO5)n[nH]3)nc2c1`, for which the growth is 62.6%.

As to `Cn1cc(-c2csc(-c3cn(CCCN4CCCCC4)c4ccccc34)n2)c2cccnc21`, the growth is -84% (active).

Regarding `COC(=O)[C@]12CC[C@@H](C)[C@H](C)[C@@H]1C1=CC[C@@H]3[C@@]4(C)C[C@@H](O)[C@H](O)[C@@](C)(CO)C4=CC[C@@]3(C)[C@]1(C)CC2`, the growth was -61% (active).

`CC1(n2nnnc2N2CCCN(c3ncccc3N)CC2)CCC1`: the growth is 99%.

Consider `C=C1CC[C@@H](C(=O)OC)Cc2nc(C)ccc21`, for which the growth was 106%.

`Clc1cc(Cl)cc(Nc2ccc3c(OCCCN4CCOCC4)cccc3n2)c1`: the growth is 57.4%.

As for `Cc1ccc(-c2ccc(/C=C(\C#N)c3nc(-c4ccco4)cs3)o2)cc1`, the growth was 97.5%.

Take `CCSc1ncnc2c1ncn2C1OC(CO)C(O)C1O` (configuration not stated): the growth is 21.1%.

In the case of `CCN(CC)C(=O)CCCCCn1c2ccccc2c2c3c(c4c5ccccc5[nH]c4c21)C(=O)N(O)C3=O`, the growth was -26.4% (active).

Regarding `N#C/C(=C\c1ccc(-c2ccccc2)o1)c1nc(-c2ccco2)cs1`, the growth was 98.6%.

For `C/C(=N\Nc1cc(C)c2cc(C)ccc2n1)c1ccccn1`, the growth is 10.1%.

Take `O=C1c2ccccc2NC(c2cn(-c3ccccc3)nc2-c2cccs2)N1Cc1ccccc1` (configuration not stated): the growth was 86.9%.

As for `C[C@]12CC[C@@H]3c4ccc(O)cc4CC[C@H]3[C@@H]1C[C@H](O)[C@@H]2O`, the growth is 94.2%.

For `CC(=O)n1c(/C(C#N)=C/c2ccc(N(C)C)cc2)cc2ccccc21`, the growth is 31.3%.

In the case of `Fc1ccc2[nH]cc(-c3nc(-c4c[nH]c5ncccc45)cs3)c2c1`, the growth was 47.6%.

`S=c1[nH]nc2ccccn12`: the growth is 102%.

In the case of `N#Cc1c(-c2ccc(O)cc2)c2c(N)nn(-c3ccccc3)c2[nH]c1=O`, the growth was 100%.

On to `COc1ccc(OC)c(-c2c(C#N)c(-c3ccco3)nc3c2c(-c2ccccc2)nn3-c2ccccc2)c1`, for which the growth was 106%.
